The record followed here is PubChem BioAssay (NCI).

The structures appear in SMILES notation. Compounds without any hit were thinned out: in the full panel of roughly 83,000, 20% have a hit.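 Cell lines were cultured in 96-well plates, exposed to a single compound concentration, and assessed for percent growth 48 hours later.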 A number with no mark means an inactive call. Active and inactive are the calls of the source. The calls were made as follows: active = growth percent below 10; inactive = the rest.

Among the test systems are SK-MEL-2 melanoma; EKVX NSCLC; SN12C renal; UO-31 renal; TK-10 renal; ACHN renal; A498 renal; CCRF-CEM leukemia; MOLT-4 leukemia; SR leukemia; OVCAR-8 ovarian; OVCAR-5 ovarian; OVCAR-4 ovarian; SK-OV-3 ovarian; IGROV1 ovarian; HS 578T breast; OVCAR-3 ovarian; NCI/ADR-RES ovarian; RPMI-8226 leukemia.
Holding throughout (experiment): NCI-60 one-dose screen, 48 h (100 = growth as untreated, 0 = no growth, -100 = all killed)
What all share (conditions): 10 µM unless noted

In the case of `CN1CCN(Cn2nc(-c3cc(F)c(Cl)cc3Cl)n(/N=C/c3ccc(N(C)C)cc3)c2=S)CC1`, the growth in the experiment with SK-MEL-2 melanoma is 90.2%; in the experiment on EKVX NSCLC, 87.1%; with SN12C renal, 102%; with UO-31 renal, 55.5%; in the experiment with TK-10 renal it was 90.2%; with ACHN renal, 92.7%. The growth in the experiment with A498 renal was 78.8%; in the experiment with CCRF-CEM leukemia, 83.5%; in the experiment with MOLT-4 leukemia, 99.1%; in the experiment with SR leukemia, 43.8%; with OVCAR-8 ovarian it was 90.8%; in the experiment on OVCAR-5 ovarian, 106%. The growth is 106% in the experiment on OVCAR-4 ovarian, 77.4% in the experiment with SK-OV-3 ovarian, 57.8% in the experiment with IGROV1 ovarian and 63.5% in the experiment with HS 578T breast.
Consider `CN1CCN(C(=O)/C=C/c2ccc([N+](=O)[O-])o2)CC1`, for which the growth in the experiment with SK-MEL-2 melanoma is 59.5%; in the experiment with EKVX NSCLC, 132%; with SN12C renal it was 91%; in the experiment on UO-31 renal, 79.3%; in the experiment on TK-10 renal, 159%; with ACHN renal, 63.7%. Also, the growth in the experiment on A498 renal is 76%; in the experiment with CCRF-CEM leukemia, 56.4%; with MOLT-4 leukemia it was 59.9%; in the experiment on SR leukemia, 53.6%; in the experiment with OVCAR-8 ovarian, 77.4%; in the experiment with OVCAR-5 ovarian, 127%. The growth was 76.3% in the experiment with OVCAR-4 ovarian; 100% in the experiment with SK-OV-3 ovarian; 92% in the experiment with OVCAR-3 ovarian; 69.2% in the experiment on HS 578T breast; 99.7% in the experiment with NCI/ADR-RES ovarian.
Turning to `O=C(N/N=C/c1ccccc1O)c1ccccc1O`, the growth is 61.1% with SK-MEL-2 melanoma; 37.5% in the experiment on EKVX NSCLC; 41% with SN12C renal; 3.31% (active) in the experiment on UO-31 renal; 42.4% in the experiment with TK-10 renal; 16.7% with ACHN renal. For the same compound, the growth in the experiment on A498 renal is 99.6%; with CCRF-CEM leukemia, 12.7%; in the experiment with MOLT-4 leukemia, 19.3%; in the experiment on SR leukemia it was 17.1%; in the experiment on OVCAR-8 ovarian, 25.1%; in the experiment with OVCAR-5 ovarian, 55.3%. Further, the growth is 24.3% in the experiment on OVCAR-4 ovarian; 47.7% in the experiment on SK-OV-3 ovarian; 24.3% with IGROV1 ovarian; 39.8% with OVCAR-3 ovarian; 21% with NCI/ADR-RES ovarian.
Turning to `CC1=C[S+](c2ccccc2)c2cccc3cc4ccccc4c1c23` (stereo unspecified), the growth in the experiment on SK-MEL-2 melanoma was -65.2% (active); in the experiment with EKVX NSCLC, -1.91% (active); in the experiment with SN12C renal, -60.2% (active); in the experiment on UO-31 renal, -39.5% (active); in the experiment on TK-10 renal, 2.15% (active); in the experiment on ACHN renal, 15.3%. Further, the growth is 27.5% in the experiment with A498 renal; 4.35% (active) in the experiment on CCRF-CEM leukemia; -23.5% (active) in the experiment on MOLT-4 leukemia; -32.5% (active) in the experiment on RPMI-8226 leukemia; -9.27% (active) with OVCAR-8 ovarian; -32.7% (active) in the experiment on OVCAR-5 ovarian. The growth in the experiment on OVCAR-4 ovarian was 17.4%; with SK-OV-3 ovarian it was 0.639% (active); in the experiment with OVCAR-3 ovarian, -82.9% (active); with HS 578T breast, 69.5%; with NCI/ADR-RES ovarian, 27%.
With `CC1(C)N=C(N)N=C(N)N1c1ccc(OCC(=O)Nc2ccccc2)c(Cl)c1`, the growth was 47.5% with SK-MEL-2 melanoma; 48.9% in the experiment with EKVX NSCLC; 30.5% in the experiment with SN12C renal; 104% in the experiment with UO-31 renal; 57.6% in the experiment with TK-10 renal; 103% with ACHN renal. Moreover, the growth in the experiment with A498 renal is 94.8%; with CCRF-CEM leukemia, 28.8%; with MOLT-4 leukemia, 32%; with RPMI-8226 leukemia, 34.5%; in the experiment with OVCAR-8 ovarian, 21.9%; with OVCAR-5 ovarian it was 49%. The growth in the experiment on OVCAR-4 ovarian is 46.1%; in the experiment with SK-OV-3 ovarian, 57.3%; with OVCAR-3 ovarian it was 56.7%; with HS 578T breast, 97.7%; with NCI/ADR-RES ovarian, 102%.
Consider `O=C(CNc1cccnc1)Nc1ccc(C(=O)/C=C/c2ccc(Cl)cc2)cc1`, for which the growth is 84.4% with SK-MEL-2 melanoma; 95% in the experiment on EKVX NSCLC; 88.7% in the experiment on SN12C renal; 77.7% with UO-31 renal; 106% in the experiment on TK-10 renal; 101% in the experiment on ACHN renal. The growth with A498 renal was 86.9%; in the experiment on CCRF-CEM leukemia, 26.6%; in the experiment on RPMI-8226 leukemia it was 21.7%; with OVCAR-8 ovarian, 98.1%; in the experiment on OVCAR-5 ovarian, 92.7%; with OVCAR-4 ovarian, 87.1%. Moreover, the growth is 111% in the experiment with SK-OV-3 ovarian; 95.1% in the experiment with IGROV1 ovarian; 89.8% in the experiment on OVCAR-3 ovarian; 82.1% with HS 578T breast; 98% in the experiment on NCI/ADR-RES ovarian.
With `O=C1CN(CCN2CC(=O)NC(=O)C2)CC(=O)N1`, the growth in the experiment with SK-MEL-2 melanoma is 113%; in the experiment on EKVX NSCLC, 84.4%; in the experiment with SN12C renal it was 104%; in the experiment on UO-31 renal, 71.8%; in the experiment with TK-10 renal, 107%; with ACHN renal, 103%. For the same compound, the growth with A498 renal was 103%; in the experiment on CCRF-CEM leukemia, 107%; with MOLT-4 leukemia, 28.5%; in the experiment on RPMI-8226 leukemia, 88.1%; in the experiment on OVCAR-8 ovarian, 103%; with OVCAR-5 ovarian it was 93.2%. For the same compound, the growth is 96.1% in the experiment on OVCAR-4 ovarian; 102% in the experiment with SK-OV-3 ovarian; 113% in the experiment on OVCAR-3 ovarian; 102% with HS 578T breast; 99.9% in the experiment on NCI/ADR-RES ovarian.
As for `Nc1nc2ccc(CNc3ccc(C(=O)NC(CC(=O)O)C(=O)O)cc3)cc2c(=O)[nH]1` (stereo unspecified), the growth with SK-MEL-2 melanoma is 51.9%; in the experiment with EKVX NSCLC, 63.6%; in the experiment on SN12C renal, 41.3%; with UO-31 renal, 16.9%; in the experiment on TK-10 renal, 82%; with ACHN renal, 33.1%. The growth with A498 renal is 93.1%; in the experiment on CCRF-CEM leukemia, 23.2%; in the experiment with MOLT-4 leukemia, 30.4%; in the experiment with RPMI-8226 leukemia, 44.3%; in the experiment on OVCAR-8 ovarian it was 13.1%; in the experiment on OVCAR-5 ovarian it was 52.2%. For the same compound, the growth is 65.6% in the experiment with OVCAR-4 ovarian; 76.8% in the experiment with SK-OV-3 ovarian; 58.2% in the experiment with OVCAR-3 ovarian; 97.5% in the experiment with HS 578T breast; 33% with NCI/ADR-RES ovarian.
For the compound `Fc1ccc(/C=N/n2c(-c3cc(Cl)cc(Cl)c3Cl)nn(CNc3ccc(Cl)nn3)c2=S)cc1`, the growth in the experiment on SK-MEL-2 melanoma was 98.1%; in the experiment on EKVX NSCLC, 104%; in the experiment with SN12C renal, 102%; in the experiment with UO-31 renal, 89.4%; in the experiment on TK-10 renal, 103%; in the experiment with ACHN renal it was 104%. Further, the growth is 105% in the experiment with A498 renal; -70.4% (active) in the experiment on CCRF-CEM leukemia; 75.1% in the experiment on MOLT-4 leukemia; 79.7% with SR leukemia; 95.7% in the experiment with OVCAR-8 ovarian; 89.9% in the experiment with OVCAR-5 ovarian. Further, the growth in the experiment on OVCAR-4 ovarian was 91.8%; in the experiment on SK-OV-3 ovarian, 90.2%; with IGROV1 ovarian, 96.3%; with HS 578T breast, 108%.
